Data taken from the supplement of paper PMC6555819.

What was measured:
Experiment in all cases: PBM binding z-score (relative to random genomic background probes); higher = stronger binding; sequences stand for … in GC…GCGATTGACAGCGTAGAATGAAGG
[1] = system: FXR:RXRa (NR concentration 270 nM, RXRa partner concentration 90 nM)
Method in brief: (§1)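 Probes were double-stranded and carried 34-nt variable regions with direct-repeat seeds, single-nucleotide variants, half-site ablations and random human genomic background sequences, printed on custom Agilent 4×180K protein-binding microarrays. Arrays were incubated 1 h with ligand-free nuclear receptor dimers in PBS pH 7.4, 2% milk, 0.02% Triton X-100, 1 mM DTT, 0.2 mg/mL BSA and 0.4 mg/ml salmon testes DNA. Antibodies against each partner (one per run) detected binding, and scanned fluorescence was regression-normalized. Binding z-scores use the random background probes as reference.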

[2] = system: LXRa:RXRa (NR concentration 270 nM, RXRa partner concentration 90 nM)
Method in brief: as §1

[3] = system: LXRa homodimer (NR concentration 270 nM)
Method in brief: as §1

[4] = system: LXRb:RXRa (NR concentration 270 nM, RXRa partner concentration 90 nM)
Method in brief: as §1

[5] = system: LXRb homodimer (NR concentration 270 nM)
Method in brief: as §1

[6] = system: PPARa:RXRa (NR concentration 270 nM, RXRa partner concentration 90 nM)
Method in brief: as §1

[7] = system: PPARg:RXRa (NR concentration 180 nM, RXRa partner concentration 90 nM)
Method in brief: as §1

[8] = system: PPARg:RXRa 270nM:90nM, anti-RXR (NR concentration 270 nM, RXRa partner concentration 90 nM)
Method in brief: as §1

[9] = system: PPARg:RXRa 30nM:10nM, anti-RXR (NR concentration 30 nM, RXRa partner concentration 10 nM)
Method in brief: as §1

[10] = system: PPARg:RXRa 90nM:30nM, anti-RXR (NR concentration 90 nM, RXRa partner concentration 30 nM)
Method in brief: as §1

[11] = system: PPARg:RXRa DBDmut IVT, anti-RXR (DBD mutation: RXRa K156A/R161A, NR concentration 270 nM, RXRa partner concentration 90 nM)
Method in brief: as §1

[12] = system: PPARg:RXRa IVT, anti-PPARg (NR concentration 270 nM, RXRa partner concentration 90 nM)
Method in brief: as §1

[13] = system: PPARg DBDmut:RXRa IVT, anti-PPARg (DBD mutation: PPARg1 K132A/R137A, NR concentration 270 nM, RXRa partner concentration 90 nM)
Method in brief: as §1

[14] = system: PPARg DBDmut IVT, anti-PPARg (DBD mutation: PPARg1 K132A/R137A, NR concentration 270 nM)
Method in brief: as §1

[15] = system: PPARg homodimer (NR concentration 180 nM)
Method in brief: as §1

[16] = system: PXR:RXRa (NR concentration 270 nM, RXRa partner concentration 90 nM)
Method in brief: as §1

[17] = system: PXR homodimer (NR concentration 270 nM)
Method in brief: as §1

[18] = system: RARa:RXR (NR concentration 270 nM, RXRa partner concentration 90 nM)
Method in brief: as §1

[19] = system: RARa homodimer (NR concentration 270 nM)
Method in brief: as §1

[20] = system: RARb:RXRa (NR concentration 270 nM, RXRa partner concentration 90 nM)
Method in brief: as §1

Sequence | PBM binding z-score [1] | PBM binding z-score [2] | PBM binding z-score [3] | PBM binding z-score [4] | PBM binding z-score [5] | PBM binding z-score [6] | PBM binding z-score [7] | PBM binding z-score [8] | PBM binding z-score [9] | PBM binding z-score [10] | PBM binding z-score [11] | PBM binding z-score [12] | PBM binding z-score [13] | PBM binding z-score [14] | PBM binding z-score [15] | PBM binding z-score [16] | PBM binding z-score [17] | PBM binding z-score [18] | PBM binding z-score [19] | PBM binding z-score [20]
ACAGGCAGGTGATGAAGGTAACTCAGGCTATCAT | -0.308 | -0.138 | -0.317 | -0.214 | -0.617 | -0.126 | 0.575 | -0.133 | 0.158 | -0.0613 | 0.0324 | 0.0841 | 0.243 | -0.423 | -0.139 | -0.235 | 0.0904 | -0.0555 | 0.0189 | 0.121
ATACCAACGTGATCGTGAGGTCGTTGATACTAAC | 0.885 | 0.498 | 0.494 | 0.84 | -0.123 | 0.65 | 0.385 | -0.0479 | -0.202 | -0.163 | -0.625 | 0.0964 | 0.725 | 0.527 | 0.699 | 1.67 | 0.835 | 1.23 | -0.137 | 0.259
ATCTCTAGGTAATAGTTCAGTGAATCCCGAGGAT | 0.178 | 0.499 | 0.496 | 0.482 | 0.778 | 3.1 | 5.39 | 6.33 | 5.08 | 6.63 | 2.36 | 2.79 | 1.15 | 2.02 | 1.07 | 0.458 | 0.386 | 0.192 | 1.4 | 1.16
CCTACTAGGCCAAGGTCATTGATCAGTCAAAGCA | 3.42 | 3.71 | 2.03 | 3.21 | 0.097 | 4.66 | 4.96 | 4.59 | 2.19 | 4.42 | 5.34 | 4.8 | 0.0145 | 0.199 | 1.67 | 3.52 | 1.98 | 3.68 | 0.849 | 3.62
CCTAGCAGGCCAATCTGGGTCACTCAAGGCTTGA | 1.5 | 1.42 | -0.498 | 0.851 | -1.04 | 3.1 | 1.69 | 2.6 | -0.232 | 1.52 | 4.72 | 5.12 | -1.06 | -0.836 | 0.786 | 0.995 | -0.679 | 1.17 | -0.672 | 1.58
CCTGGGAGGACAGAAGGTCAGAGCTGTCCGCTTT | 1.53 | 1.86 | 0.303 | 1.01 | -0.655 | 2 | -0.0173 | 1.11 | -0.659 | 0.29 | -0.504 | 0.212 | -1.2 | -1.6 | 1.81 | 1.65 | -0.162 | 2.16 | 0.121 | 3.35
GCGTACGGGTCAAAGGTTATAGCATGAATAGAAT | 7.58 | 5.75 | 0.516 | 5.7 | -0.18 | 6.8 | 10.5 | 8.74 | 8.99 | 9.27 | 2.3 | 4.85 | 0.234 | 2 | 4.07 | 6.11 | 0.08 | 8.62 | 0.0431 | 4.64
CGAACTAGGTCATTGACAGGACGGTGAATAGTAA | 4.57 | 2.37 | 0.115 | 1.47 | -0.0948 | 4.67 | 7.41 | 6.31 | 3.36 | 5.61 | 8.29 | 8.22 | 1.89 | 0.528 | 0.985 | 1.12 | -0.168 | 1.81 | 0.0523 | 3.63
GCTGCTAAGTCAACTGATGGTCAGCTAAAGCTCG | -0.765 | -0.562 | -0.539 | -0.754 | -1.04 | -0.555 | -0.342 | -0.538 | -0.793 | -0.507 | -0.284 | -0.667 | -2.15 | -1.17 | -0.917 | -0.575 | -1.21 | -0.177 | -1.24 | 0.174
TCTTGTAGCTCAAGCAGGTTAAGAAAGCCTGAGT | -0.423 | -0.287 | -0.662 | 0.0107 | -0.909 | 0.461 | -0.708 | 0.77 | 2.04 | 1.39 | 0.652 | -0.0591 | -0.768 | -0.282 | -1.23 | -0.102 | -0.596 | -0.128 | -0.944 | -0.012
CCTACTGGGCCAAGGTCATTGATCAGTCAAAGCA | 2.95 | 3.12 | 1.06 | 2.74 | -0.497 | 4.1 | 4.15 | 4.44 | 1.5 | 3.81 | 3.5 | 4.5 | -0.374 | -1.03 | 1.27 | 3.3 | 0.534 | 3.29 | -0.4 | 3.27
GCATATAGGTGATACAAGGTGAAAGTCCGATTGT | 1.98 | 0.421 | -0.185 | 0.234 | -0.213 | 2.26 | 1.73 | 2.17 | 0.808 | 1.33 | 5.22 | 4.28 | 0.633 | 0.787 | 0.568 | 0.71 | -0.00117 | 1.11 | 0.474 | 0.893
TCTGCTAGGTCGACGATGGTCAGCTAATCTGCTA | -0.0207 | 0.0577 | -1.03 | -0.332 | -1.02 | 0.202 | -0.26 | 0.642 | 1.2 | 0.698 | 1.12 | 0.905 | -0.448 | -0.108 | -1.39 | -0.185 | -1.16 | 0.0229 | -1.42 | 1.16
TAGCCTAGGTCAGATCGGACCAGTATACGCTATA | 1.36 | 1.26 | -0.219 | 1.03 | -0.138 | 1.99 | 0.959 | 0.981 | -0.106 | 0.213 | 0.812 | 1.36 | 0.21 | 0.399 | 0.0652 | 0.377 | -0.37 | 1.48 | -0.814 | 2.85
